Results filed as inconclusive are left out. Calls of active or inactive are those of the source. How the source made its calls, unless noted: active means hit-call score of the fitted dose curve at least 0.9, where 1 is the maximum; inconclusive means response in the unintended direction; inactive means score below 0.9.
Tests used:
[1] = ATG_VDRE_CIS: Attagene CIS-FACTORIAL HepG2 Assay for human Vitamin D Receptor Element (VDRE) (AID 2282968; active means hit-call score of the fitted dose curve at least 0.9, where 1 is the maximum; inactive means score below 0.9); settings: HepG2 VDRE cis-reporter transcription, actives raise or lower the signal
How it was run: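 Transient MRTU transfection of HepG2, 24 h compound exposure. Readout: reporter transcripts via RT-PCR and capillary electrophoresis, fluorescence. Bidirectional fit vs DMSO.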

[2] = target: X-box-binding protein 1 (Homo sapiens) (UniProt P17861); test: ATG_Xbp1_CIS: Attagene CIS-FACTORIAL HepG2 Assay for human X-box Binding Protein 1 (XBP1) (AID 2282972; active means hit-call score of the fitted dose curve at least 0.9, where 1 is the maximum; inactive means score below 0.9); settings: HepG2 XBP1 cis-element reporter, Attagene multiplex; actives raise or lower the signal
Chain of X-box-binding protein 1 (Homo sapiens) (P17861 whole entry, looked up, the tested form may be a part): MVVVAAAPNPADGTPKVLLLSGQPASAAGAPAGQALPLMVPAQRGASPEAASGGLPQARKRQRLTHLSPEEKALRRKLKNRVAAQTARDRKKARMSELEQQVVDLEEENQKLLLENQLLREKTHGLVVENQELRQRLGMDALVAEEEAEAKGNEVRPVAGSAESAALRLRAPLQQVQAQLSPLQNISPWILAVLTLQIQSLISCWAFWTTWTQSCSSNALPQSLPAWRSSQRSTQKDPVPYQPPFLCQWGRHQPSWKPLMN
How it was run: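 Read-out: fluorescent reporter mRNA fragments resolved by capillary electrophoresis after RT-PCR. Human HepG2 liver cells carried transfected cis-promoter reporter units and were exposed to chemicals for 24 hours. Gain or loss of signal fitted relative to DMSO baseline.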

[3] = target: Androgen receptor (Homo sapiens) (UniProt P10275); test: ATG_AR_TRANS: Attagene TRANS-FACTORIAL HepG2 Assay for human Androgen Receptor (AR) (AID 2282973); settings: HepG2 Attagene TRANS-FACTORIAL AR reporter transcription
Chain of Androgen receptor (Homo sapiens) (P10275 whole entry, looked up, the tested form may be a part): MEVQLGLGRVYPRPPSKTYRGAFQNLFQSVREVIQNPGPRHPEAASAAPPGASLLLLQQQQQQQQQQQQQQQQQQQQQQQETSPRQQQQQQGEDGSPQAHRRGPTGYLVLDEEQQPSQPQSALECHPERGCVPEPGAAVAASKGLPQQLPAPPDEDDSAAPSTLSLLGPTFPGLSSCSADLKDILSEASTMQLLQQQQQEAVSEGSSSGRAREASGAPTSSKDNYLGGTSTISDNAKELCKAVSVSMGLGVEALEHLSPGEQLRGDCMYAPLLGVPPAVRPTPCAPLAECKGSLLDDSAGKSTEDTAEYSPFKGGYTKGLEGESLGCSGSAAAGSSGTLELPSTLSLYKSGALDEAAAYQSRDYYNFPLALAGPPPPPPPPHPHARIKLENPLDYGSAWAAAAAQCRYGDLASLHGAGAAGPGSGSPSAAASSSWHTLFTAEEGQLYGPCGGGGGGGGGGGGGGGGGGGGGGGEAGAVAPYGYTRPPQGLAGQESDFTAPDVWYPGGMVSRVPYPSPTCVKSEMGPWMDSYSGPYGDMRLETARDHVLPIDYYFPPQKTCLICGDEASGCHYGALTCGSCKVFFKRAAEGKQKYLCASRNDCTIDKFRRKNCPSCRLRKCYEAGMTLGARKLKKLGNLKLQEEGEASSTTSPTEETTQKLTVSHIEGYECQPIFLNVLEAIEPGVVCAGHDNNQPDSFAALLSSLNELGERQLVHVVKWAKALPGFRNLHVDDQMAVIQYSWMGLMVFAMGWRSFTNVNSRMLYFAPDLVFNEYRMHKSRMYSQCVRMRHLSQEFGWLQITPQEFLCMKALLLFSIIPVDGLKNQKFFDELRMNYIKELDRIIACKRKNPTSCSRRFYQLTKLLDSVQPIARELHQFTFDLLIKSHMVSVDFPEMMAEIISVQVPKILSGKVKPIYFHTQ
How it was run: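 Steps: transfect HepG2 with multiple GAL4-UAS reporter transcription units (TRANS format, exogenous NR-Gal4 protein); dose 24 h; isolate RNA, reverse-transcribe, PCR-amplify, FAM-label, HpaI-digest; resolve by capillary electrophoresis. Positive direction vs DMSO.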

[4] = target: Glucocorticoid receptor (Homo sapiens) (UniProt P04150); test: ATG_GR_TRANS: Attagene TRANS-FACTORIAL HepG2 Assay for human Glucocorticoid Receptor (GR) (AID 2282978); settings: HepG2 Attagene TRANS GR reporter, mRNA transcription;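 further: activators score as hits since higher reporter transcript over DMSO is fitted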
Chain of Glucocorticoid receptor (Homo sapiens) (P04150 whole entry, looked up, the tested form may be a part): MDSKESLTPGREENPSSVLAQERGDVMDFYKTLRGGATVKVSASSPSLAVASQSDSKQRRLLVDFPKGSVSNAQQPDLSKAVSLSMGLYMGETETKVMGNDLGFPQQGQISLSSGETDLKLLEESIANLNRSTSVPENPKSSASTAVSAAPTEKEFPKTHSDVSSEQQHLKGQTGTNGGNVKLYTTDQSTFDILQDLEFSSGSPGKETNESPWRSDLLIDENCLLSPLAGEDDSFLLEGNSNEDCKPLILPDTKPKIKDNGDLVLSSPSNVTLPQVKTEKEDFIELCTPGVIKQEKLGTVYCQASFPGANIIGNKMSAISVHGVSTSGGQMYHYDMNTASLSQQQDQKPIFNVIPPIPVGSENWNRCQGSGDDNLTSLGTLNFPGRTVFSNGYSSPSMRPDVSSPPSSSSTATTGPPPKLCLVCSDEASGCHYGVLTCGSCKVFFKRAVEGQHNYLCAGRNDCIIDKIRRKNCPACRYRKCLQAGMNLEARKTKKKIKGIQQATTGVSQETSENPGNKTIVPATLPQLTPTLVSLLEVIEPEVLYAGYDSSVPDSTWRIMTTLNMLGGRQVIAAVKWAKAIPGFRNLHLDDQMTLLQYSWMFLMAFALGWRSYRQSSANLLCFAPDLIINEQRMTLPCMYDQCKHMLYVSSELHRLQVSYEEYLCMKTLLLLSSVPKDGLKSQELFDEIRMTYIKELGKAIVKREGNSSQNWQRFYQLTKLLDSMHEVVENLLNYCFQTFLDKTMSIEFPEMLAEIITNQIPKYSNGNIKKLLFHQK
How it was run: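 In this trans-factorial format, exogenous NR-GAL4 chimeric proteins in transfected HepG2 cells regulate GAL4-UAS reporter transcription. After 24 h treatment, reporter mRNA induction relative to DMSO is read by RT-PCR and capillary electrophoresis.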

[5] = ATG_GAL4_TRANS: Attagene TRANS-FACTORIAL HepG2 Assay for GAL4 (Internal Marker) (AID 2282976); settings: HepG2 Attagene TRANS GAL4 internal marker reporter
How it was run: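 First, HepG2 cells were transfected with reporter units under GAL4-UAS control. Next, they were treated with chemical for 24 h. Finally, RNA was reverse-transcribed, PCR-amplified, FAM-labelled and resolved by capillary electrophoresis, with induction scored against DMSO.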

[6] = ATG_M_19_TRANS: Attagene TRANS-FACTORIAL HepG2 Assay for M19 Transcription Factor (Internal Marker) (AID 2282974); settings: HepG2 Attagene TRANS-FACTORIAL M19 internal marker reporter
How it was run: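 Cells: human HepG2, transiently transfected with multiplexed reporter transcription units. Exposure: 24 h. Detection: RT-PCR of reporter mRNA with capillary electrophoresis. Analysis: gain-of-signal vs DMSO.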

[7] = target: Nuclear receptor subfamily 1 group I member 3 (Homo sapiens) (UniProt Q14994); test: ATG_CAR_TRANS: Attagene TRANS-FACTORIAL HepG2 Assay for human Constitutive Androstane Receptor (CAR) (AID 2282969); settings: HepG2 Attagene TRANS-FACTORIAL CAR reporter;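 further: activators raise reporter mRNA above DMSO so AC50 marks induction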
Chain of Nuclear receptor subfamily 1 group I member 3 (Homo sapiens) (Q14994 whole entry, looked up, the tested form may be a part): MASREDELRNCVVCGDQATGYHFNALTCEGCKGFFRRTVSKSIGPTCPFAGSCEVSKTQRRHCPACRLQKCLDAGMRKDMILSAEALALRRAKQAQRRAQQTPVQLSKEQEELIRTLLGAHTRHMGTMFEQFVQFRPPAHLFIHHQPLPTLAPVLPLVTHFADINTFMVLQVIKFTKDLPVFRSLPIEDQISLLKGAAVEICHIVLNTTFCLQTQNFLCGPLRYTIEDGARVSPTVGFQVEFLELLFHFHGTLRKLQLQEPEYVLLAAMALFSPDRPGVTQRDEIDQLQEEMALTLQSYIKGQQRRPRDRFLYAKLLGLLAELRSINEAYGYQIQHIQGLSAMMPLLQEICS
How it was run: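 Transiently transfected HepG2, multiplex TRANS reporters (CAR-Gal4 chimera driving GAL4-UAS reporter). 24 h dosing. Readout: reporter transcript by RT-PCR + capillary electrophoresis, fluorescence intensity; positive direction vs DMSO.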

[8] = target: Estrogen receptor (Homo sapiens) (UniProt P03372); test: ATG_ERa_TRANS: Attagene TRANS-FACTORIAL HepG2 Assay for human Estrogen Receptor alpha (ERa) (AID 2282970); settings: HepG2 Attagene TRANS ERa GAL4 reporter, mRNA
Chain of Estrogen receptor (Homo sapiens) (P03372 whole entry, looked up, the tested form may be a part): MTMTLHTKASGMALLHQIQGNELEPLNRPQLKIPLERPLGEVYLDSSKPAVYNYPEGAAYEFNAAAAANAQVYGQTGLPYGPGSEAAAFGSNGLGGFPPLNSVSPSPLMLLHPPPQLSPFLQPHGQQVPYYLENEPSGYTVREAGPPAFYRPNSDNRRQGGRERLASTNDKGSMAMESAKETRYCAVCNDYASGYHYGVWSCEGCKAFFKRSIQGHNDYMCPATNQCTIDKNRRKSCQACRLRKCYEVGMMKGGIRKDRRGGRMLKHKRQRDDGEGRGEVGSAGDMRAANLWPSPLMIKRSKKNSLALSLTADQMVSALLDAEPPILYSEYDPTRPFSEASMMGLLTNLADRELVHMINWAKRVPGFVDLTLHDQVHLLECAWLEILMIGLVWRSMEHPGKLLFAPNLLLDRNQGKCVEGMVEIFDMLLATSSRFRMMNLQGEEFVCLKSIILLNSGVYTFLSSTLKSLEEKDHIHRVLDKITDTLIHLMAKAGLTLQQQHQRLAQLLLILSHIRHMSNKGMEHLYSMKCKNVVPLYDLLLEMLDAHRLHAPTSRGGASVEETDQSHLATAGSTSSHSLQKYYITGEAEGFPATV
How it was run: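 Liver-derived HepG2 cells expressing chimeric nuclear receptor-Gal4 proteins from transient transfection were exposed for 24 hours. Gain of reporter mRNA signal versus DMSO, read by capillary electrophoresis of FAM-labelled PCR products, was recorded.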

[9] = target: Steroid hormone receptor ERR1 (Homo sapiens) (UniProt P11474); test: ATG_ERRa_TRANS: Attagene TRANS-FACTORIAL HepG2 Assay for human Estrogen-Related Receptor alpha (ERRa) (AID 2282971); settings: HepG2 Attagene TRANS reporter, ERRa transactivation
Chain of Steroid hormone receptor ERR1 (Homo sapiens) (P11474 whole entry, looked up, the tested form may be a part): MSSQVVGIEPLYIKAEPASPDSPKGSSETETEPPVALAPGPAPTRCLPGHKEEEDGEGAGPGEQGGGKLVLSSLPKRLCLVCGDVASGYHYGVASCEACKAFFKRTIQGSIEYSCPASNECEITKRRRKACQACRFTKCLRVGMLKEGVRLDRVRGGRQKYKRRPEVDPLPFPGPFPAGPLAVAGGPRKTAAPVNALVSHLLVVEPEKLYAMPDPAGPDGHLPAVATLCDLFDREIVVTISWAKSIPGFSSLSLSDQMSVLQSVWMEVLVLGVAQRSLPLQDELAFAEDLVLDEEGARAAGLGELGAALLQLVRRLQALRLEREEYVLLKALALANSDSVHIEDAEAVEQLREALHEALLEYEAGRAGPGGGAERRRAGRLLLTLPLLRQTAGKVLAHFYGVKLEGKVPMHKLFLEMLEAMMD
How it was run: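 Reporter transcript induction was quantified by RT-PCR and capillary electrophoresis of FAM-labelled, HpaI-cut products after 24 h treatment of HepG2 cells carrying transiently transfected GAL4-UAS reporter units and an exogenous ERRa-Gal4 fusion; activity scored as increase over DMSO.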

[10] = target: Estrogen-related receptor gamma (Homo sapiens) (UniProt P62508); test: ATG_ERRg_TRANS: Attagene TRANS-FACTORIAL HepG2 Assay for human Estrogen-Related Receptor gamma (ERRg) (AID 2282977); settings: HepG2 Attagene TRANS reporter, ERRg transactivation;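 further: hits increase reporter signal over DMSO so potencies reflect activators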
Chain of Estrogen-related receptor gamma (Homo sapiens) (P62508 whole entry, looked up, the tested form may be a part): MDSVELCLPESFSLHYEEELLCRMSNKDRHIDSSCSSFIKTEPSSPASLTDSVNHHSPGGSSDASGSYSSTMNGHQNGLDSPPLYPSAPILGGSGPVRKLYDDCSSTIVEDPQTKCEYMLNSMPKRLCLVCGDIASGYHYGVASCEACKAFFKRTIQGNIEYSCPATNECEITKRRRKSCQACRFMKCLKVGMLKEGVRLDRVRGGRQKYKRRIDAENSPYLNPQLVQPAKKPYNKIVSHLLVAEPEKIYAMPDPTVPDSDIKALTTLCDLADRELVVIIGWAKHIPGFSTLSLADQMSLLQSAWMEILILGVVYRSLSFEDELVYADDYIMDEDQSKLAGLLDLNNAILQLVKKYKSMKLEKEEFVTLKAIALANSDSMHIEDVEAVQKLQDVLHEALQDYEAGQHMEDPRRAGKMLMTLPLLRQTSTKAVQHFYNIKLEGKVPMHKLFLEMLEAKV
How it was run: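 Readout: fluorescent reporter-mRNA fragments resolved by capillary electrophoresis after RT-PCR and HpaI cut. Cells: transiently transfected HepG2 carrying GAL4-UAS reporters driven by exogenous NR-Gal4 chimeras, dosed 24 h. Activity fitted upward relative to DMSO baseline.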

Measured: AC50

CCOC(=O)c1ccccc1S(=O)(=O)NC(=O)Nc1nc(Cl)cc(OC)n1
inactive: [1] | [2] | [3] | [4]

CC1CC(=O)O1 (centres undefined)
inactive: [1] | [2]

CC(C=O)Cc1ccc2c(c1)OCO2 (centres undefined)
inactive: [5]
active: [1] 12.8 µM

CC(C)C(C)(N)C#N (centres undefined)
inactive: [1] | [2] | [6] | [4]

O=[N+]([O-])c1ccc(Cl)c([N+](=O)[O-])c1
inactive: [1] | [2] | [6] | [4]

CCN(CC)C(=O)C(Cl)=C(C)OP(=O)(OC)OC
inactive: [1] | [2] | [4]

N#CS
inactive: [1] | [2] | [5] | [4]

ClCc1ccccc1Cl
active: [1] 100 µM | [2] 100 µM
inactive: [6]

CCCCCCCCCCCCc1cccc(S(=O)(=O)O)c1
inactive: [7]

OC[C@@H](O)[C@H]1O[C@@H]2O[C@H](C(Cl)(Cl)Cl)O[C@@H]2[C@H]1O
inactive: [7] | [8] | [9] | [2] | [5]

C=CCOC(N)=O
inactive: [1] | [2] | [5] | [4]

COc1nn(C(=O)NS(=O)(=O)c2ccccc2OC(F)(F)F)c(=O)n1C
inactive: [1] | [2] | [5] | [4]

N#CCC#N
inactive: [1] | [2] | [4]

Brc1ccc(Br)cc1
inactive: [1] | [2] | [6] | [5] | [10]

C[C@H]1C(=O)O[C@@H]2CCN3CC=C(COC(=O)[C@](C)(O)[C@]1(C)O)[C@H]23
inactive: [1] | [6] | [5]

OC[P+](CO)(CO)CO
inactive: [1] | [2] | [6] | [5] | [4]

C=CC(Cl)CCl (centres undefined)
inactive: [1] | [3] | [4]

O=C(O)CC(O)(CC(=O)O)C(=O)O
inactive: [1] | [2] | [6]

Clc1cccc(Cl)c1
inactive: [1] | [2] | [6] | [5] | [10] | [4]

Cc1cc(Cl)ccc1OC(C)C(=O)O (centres undefined)
inactive: [2] | [6]

CCC(C)(C#N)N=NC(C)(C#N)CC (centres undefined)
inactive: [7] | [8] | [2] | [3] | [6] | [5]

Nc1ncn[nH]1
inactive: [7] | [2]

BrCCCCBr
inactive: [2] | [5] | [4]

O=c1nc(O)n(Cl)c(=O)n1Cl
inactive: [9] | [6] | [5]

O=[N+]([O-])c1cccc2ccccc12
active: [8] 39.9 µM
inactive: [9] | [2] | [6] | [5] | [10]

Oc1ccc(Cc2ccc(O)cc2)cc1
active: [8] 0.842 µM
inactive: [2] | [4]

Oc1cc(Cl)c(Cl)cc1Cl
active: [2] 59 µM
inactive: [6] | [5]

Nc1ccc(Br)cc1
inactive: [8] | [2] | [6] | [5]
active: [4] 100 µM

C=CC(=O)OCC(COC(=O)C=C)(COC(=O)C=C)COC(=O)C=C
inactive: [8] | [9]
active: [2] 8.13 µM

c1ccc(-c2cccc(-c3ccccc3)c2)cc1
active: [8] 27.3 µM
inactive: [2] | [6]

O=NN1CCCCCCC1
inactive: [7] | [8] | [2] | [5] | [4]

CCOP(=S)(OCC)OP(=S)(OCC)OCC
inactive: [7] | [2] | [3] | [6] | [5] | [4]

CNC(=O)O/N=C/C(C)(C)S(C)(=O)=O
inactive: [7] | [6]

Cc1cc(Cl)ccc1N
inactive: [7] | [2] | [6] | [5] | [4]

Oc1c(Cl)cc(Cl)cc1Cl
inactive: [7] | [2]

Cl[C@H]1OCCO[C@@H]1Cl
inactive: [9] | [2] | [6]

CC(C)CP(=S)(S)CC(C)C
inactive: [7] | [8] | [2] | [5] | [4]

C#C[C@]1(O)CC[C@H]2[C@@H]3CCC4=CC(=O)CC[C@]4(C)[C@H]3CC[C@@]21C
inactive: [2]

CC(=O)CN(CC(C)=O)N=O
inactive: [8] | [9] | [2] | [5] | [4]

CCCCOC(C)=O
inactive: [8] | [2] | [6] | [5]

COC(=O)Nc1cccc(OC(=O)Nc2cccc(C)c2)c1
inactive: [2] | [6]

CCCCCCCCCCCCOS(=O)(=O)O
inactive: [6] | [5] | [4]

CC(C)O.CC(C)O.OCCN(CCO)CCO.OCCN(CCO)CCO.[Ti]
inactive: [7] | [2] | [5]

O=C1C[C@@H]2OCC=C3CN4CC[C@]56c7ccccc7N1[C@H]5[C@H]2[C@H]3C[C@H]46
inactive: [2] | [6] | [5]

CC1(C)[C@H](/C=C2\CCSC2=O)[C@@H]1C(=O)OCc1coc(Cc2ccccc2)c1
inactive: [7] | [2]

Oc1c(Br)cc(Br)cc1Br
inactive: [7] | [6]
active: [8] 5.59 µM | [2] 42 µM

O=c1[nH]c(=O)n(Cl)c(=O)n1Cl
inactive: [9] | [6] | [5] | [4]

CC(c1ccc(O)cc1)c1ccc(O)cc1
active: [2] 130 µM
inactive: [7] | [9] | [6] | [10] | [4]

OCCN(CCO)CCO
inactive: [2] | [5]

Fc1cccc(Cl)c1CCl
inactive: [7] | [8] | [2] | [6] | [4]

O=[N+]([O-])c1ccccc1O
inactive: [9] | [2] | [6] | [5] | [4]

Reference: PubChem BioAssay (EPA / NIEHS)
